Source: PubChem BioAssay (Tox21)
Values joined by “and” are separate entries in the source; they are usually repeats but may differ in a detail not shown here. Identical values can stand only once. Records with an inconclusive call do not appear. Entries that show only a call come without a potency. Some compounds were tested as several samples or in several runs, with calls that do not always agree. Active and inactive are the calls of the source. Unless noted, calls follow the shape of the dose curve; as a rule, active = well fitted curve in the direction sought with a large enough effect in the repeat runs; inconclusive = weak or mixed curves; inactive = no such curve, though single readings can be large; an effect the other way counts as inactive or inconclusive.

Experiments:
[1] = qHTS assay for small molecule agonists of the p53 signaling pathway (AID 651631; calls by dose curve; also: nearly all actives have a fitted effect of over 15% in size)
Method in brief: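 HCT-116 p53RE-bla reporter line, 16 h compound treatment at 37 °C, then fluorescence after 2 h with B/G FRET substrate.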

[2] = qHTS assay for small molecules that induce genotoxicity in human embryonic kidney cells expressing luciferase-tagged ATAD5 (AID 651632); also: nearly all actives have a fitted effect of over 15% in size
Method in brief: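 Luminescence read-out: after 16 hr compound exposure at 37C, ATAD5-luciferase HEK293T cells received Amplite, 30 min RT, then CCD imaging. A rise in signal marks genotoxic stress.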

[3] = qHTS assay for small molecule agonists of the p53 signaling pathway - cell viability (AID 651633; calls by dose curve; also: nearly all actives have a fitted effect of over 30% in size; also: potency is read from the fitted curve at half-maximal effect;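 as to activity change, negative = cytotoxicity: p53RE-bla HCT reporter cells with a stable beta-lactamase p53 reporter; series mostly up to about 83 µM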)
Method in brief: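 Viability counter-read: CellTiter-Glo luminescence (30 min, room temperature) in the same p53RE-bla plates. These plates had been exposed to compounds for 16 h at 37 C.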

[4] = qHTS assay for small molecules that induce genotoxicity in human embryonic kidney cells expressing luciferase-tagged ATAD5 - cell viability (AID 651634; calls by dose curve; also: nearly all actives have a fitted effect of over 25% in size)
Method in brief: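 HEK293T ATAD5-luc cells, 2,000/well; compound 15.5 hr, 37C/5% CO2; CellTiter-Fluor 30 min, 37C; fluorescence read.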

[5] = qHTS assay for small molecule disruptors of the mitochondrial membrane potential - cell viability (AID 720634; calls by dose curve;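 also: human HepG2 liver cancer cells; series mostly up to about 83 µM; nearly all actives have a fitted effect of over 20% in size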)
Method in brief: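 Luminescence from CellTiter-Glo (ATP content) gave viability in HepG2 cells, read in the same wells as the MMP dye assay after 1 hr compound exposure at 37 C.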

[6] = qHTS assay for small molecule disruptors of the mitochondrial membrane potential (AID 720635); also: potency is read from the fitted curve at half-maximal effect
Method in brief: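 Mitochondrial membrane potential tracked with Mito-MPS dye, red aggregates (ex 540/em 590 nm) against green monomers (ex 490/em 535 nm). Compound treatment 1 hr at 37C, dye 30 min in HepG2.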

[7] = qHTS assay to test for compound auto fluorescence at 590 nm (red) in HepG2 cells (AID 720674)
Method in brief: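 1 hr compound incubation on HepG2 cells, 37 C, 5% CO2; plate read ex 540 nm / em 590 nm; intensities reported as Rose Bengal sodium equivalents.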

[8] = qHTS assay to test for compound auto fluorescence at 535 nm (green) in HepG2 cells (AID 720675)
[9] = qHTS assay to test for compound auto fluorescence at 460 nm (blue) in HEK293 cells (AID 720678)
Method in brief: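 Measured: blue fluorescence (Ex 405/Em 460 nm) of compound-treated HEK293 cells, incubated overnight at 37C with 5% CO2 and scaled to triamterene equivalents.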

[10] = qHTS assay to test for compound auto fluorescence at 590 nm (red) in HEK293 cells (AID 720679)
Method in brief: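 Using HEK293 cells at 2,000 per well, the screen added 23 nL of each compound after cell attachment and incubated overnight (37C, 5% CO2). The plate reader then captured red-label fluorescence, Ex/Em 540/590nm.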

| SMILES | Potency [1] | outcome [2] | Potency [3] | Potency [4] | Potency [5] | Potency [6] | outcome [7] | outcome [8] | outcome [9] | outcome [10] | activation [1] | activation [2] | activity change, negative = cytotoxicity [3] | activity, negative = cytotoxicity [4] | activity change, negative = cytotoxicity [5] | fluorescence, % of fluorescein control [8] | fluorescence, % of triamterene [9] | fluorescence, % of fluorescent control [10] |
| --- | --- | --- | --- | --- | --- | --- | --- | --- | --- | --- | --- | --- | --- | --- | --- | --- | --- | --- |
| Nc1c(Cl)c(F)nc(OCC(=O)O)c1Cl | inactive | inactive | inactive | inactive | inactive | inactive | inactive | inactive | inactive | inactive |  |  |  |  |  |  |  |  |
| CC(C)(C)c1cc(O)ccc1O | inactive | inactive | inactive and 29.8 µM (active) | inactive | inactive | inactive and 22.1 µM (active) | inactive | inactive | inactive | inactive |  |  |  |  |  |  |  |  |
| CCN(CCO)CCn1c(Cc2ccccc2)nc2c1c(=O)n(C)c(=O)n2C | inactive | inactive | inactive | inactive | inactive | inactive |  | inactive | inactive | inactive |  |  |  |  |  |  |  |  |
| CC(C)(O)C(Cl)(Cl)Cl | inactive | inactive | inactive | inactive | inactive | inactive |  | inactive | inactive |  |  |  |  |  |  |  |  |  |
| O=C(Cl)CCl | inactive | inactive | inactive | inactive | inactive | inactive |  | inactive | inactive |  |  |  |  |  |  |  |  |  |
| C=C1CC[C@@]2(O)[C@H]3Cc4ccc(O)c5c4[C@@]2(CCN3CC2CC2)[C@H]1O5 | inactive | inactive | inactive | inactive | inactive | inactive | inactive | inactive | inactive | inactive |  |  |  |  |  |  |  |  |
| CCCCS(=O)(=O)Cl | inactive | inactive | inactive | inactive | inactive | inactive | inactive | inactive | inactive | inactive |  |  |  |  |  |  |  |  |
| CC1N=C(N)OC1c1ccccc1 (stereo unspecified) | inactive | inactive | inactive | inactive | inactive | inactive | inactive | inactive | inactive | inactive |  |  |  |  |  |  |  |  |
| CCCCOC(C)=O | inactive | inactive | inactive | inactive | inactive | inactive | inactive | inactive | inactive |  |  |  |  |  |  |  |  |  |
| OP(O)c1ccccc1 | inactive | inactive | inactive | inactive | inactive | inactive | inactive | inactive | inactive | inactive |  |  |  |  |  |  |  |  |
| CC(Cc1ccccc1)NCCn1cnc2c1c(=O)n(C)c(=O)n2C (stereo unspecified) | inactive | inactive | inactive | inactive | inactive | inactive | inactive | inactive | inactive |  |  |  |  |  |  |  |  |  |
| OCC(Cl)CCl (stereo unspecified) | inactive | inactive | inactive | inactive | inactive | inactive | inactive | inactive | inactive | inactive |  |  |  |  |  |  |  |  |
| C=CC1(C)OC(=O)N(c2cc(Cl)cc(Cl)c2)C1=O (stereo unspecified) | inactive | inactive | inactive | inactive | inactive | 54.5 µM (active) | inactive | inactive | inactive | inactive |  |  |  |  |  |  |  |  |
| CC1NCCOC1c1ccccc1 (stereo unspecified) | inactive | inactive | inactive | inactive | inactive | inactive | inactive | inactive | inactive | inactive |  |  |  |  |  |  |  |  |
| CNC(=O)O/N=C(/CSC)C(C)(C)C | inactive | inactive | inactive | inactive | inactive |  | inactive | inactive | inactive | inactive |  |  |  |  |  |  |  |  |
| Clc1cc2c(cc1Cl)Oc1cc(Cl)c(Cl)cc1O2 |  |  |  |  |  |  |  |  |  |  | -5.64% [at 0.337 µM] (inactive) | 0.775% [at 0.33 µM] (inactive) | -8.49% [at 0.33 µM] (inactive) | 15.1% [at 0.33 µM] (inactive) | 5.89% [at 0.33 µM] (inactive) | -0.0272% [at 0.37 µM] (inactive) | -0.0407% [at 0.37 µM] (inactive) |  |
| CCCCCCC1CCOC1=O (stereo unspecified) | inactive | inactive | inactive | inactive | inactive | inactive |  | inactive | inactive | inactive |  |  |  |  |  |  |  |  |
| O=C(CCl)NCO | inactive | inactive | inactive | inactive | inactive |  | inactive | inactive | inactive | inactive |  |  |  |  |  |  |  |  |
| C/C=C/CC#N | inactive | inactive | inactive | inactive | inactive |  | inactive | inactive | inactive | inactive |  |  |  |  |  |  |  |  |
| CCC(C)(C#N)N=NC(C)(C#N)CC (stereo unspecified) | inactive | inactive | inactive | inactive | inactive |  |  | inactive | inactive |  |  |  |  |  |  |  |  |  |
| BrCCc1ccccc1 | inactive | inactive | inactive | inactive | inactive |  | inactive | inactive | inactive | inactive |  |  |  |  |  |  |  |  |
| O=C(Cl)C(Cl)Cl | inactive | inactive | inactive | inactive | inactive |  | inactive | inactive | inactive | inactive |  |  |  |  |  |  |  |  |
| CCOC(=O)c1ncn2c1CN(C)C(=O)c1c(I)cccc1-2 | inactive | inactive | inactive | inactive | inactive |  | inactive | inactive | inactive | inactive |  |  |  |  |  |  |  |  |
| COc1ccc(CN2CCNCC2)c(OC)c1OC | inactive | inactive | inactive | inactive | inactive | inactive |  |  |  |  |  |  |  |  |  | 0.0608% [at 18.6 µM] (inactive) | -0.103% [at 18.6 µM] (inactive) | 0.0575% [at 18.6 µM] (inactive) |
| NC(=O)OCCCc1ccccc1 | inactive | inactive | inactive | inactive |  | inactive | inactive | inactive | inactive |  |  |  |  |  |  |  |  |  |
| BrCc1ccc(Br)cc1 | inactive | inactive | inactive | inactive | inactive | inactive |  | inactive | inactive | inactive |  |  |  |  |  |  |  |  |
